Data from the supplement of paper PMC6089552.
The whole screen tested about 3,200 compounds, of which about 300 (9.4%) showed activity. For the sample, actives were picked, then their nearest neighbours and some compounds at random.

Tested on: A673/TR/shEF
Assay: cell viability (LOESS-normalised, relative to median of negative controls) (log2 ratio); higher = more viable cells (less compound effect), active = hit call of the paper (over 3 MAD below the median)
Settings: treatment time: 72 h
Summary of the method: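 A673/TR/shEF Ewing sarcoma cells (1,500 per well, 384-well plates) were grown with or without doxycycline to induce EWS-FLI1 shRNA knockdown, starting 24 h before compounds. Library compounds at two or more concentrations, with DMSO controls, were added for three days. Cell viability was read by CellTiter-Glo luminescence on an Envision reader, then LOESS-corrected per plate, divided by the median of negative controls and log2-transformed. Hits were wells at least three median absolute deviations from the median of all screened wells.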

[1] = 0.25 µM, library screen: screen1, EWS-FLI1 expression: high (no doxycycline)
[2] = 0.25 µM, library screen: screen1, EWS-FLI1 expression: low (doxycycline-induced shRNA knockdown)
[3] = 2.5 µM, library screen: screen1, EWS-FLI1 expression: high (no doxycycline)
[4] = 2.5 µM, library screen: screen1, EWS-FLI1 expression: low (doxycycline-induced shRNA knockdown)
[5] = 0.25 µM, library screen: screen2, EWS-FLI1 expression: high (no doxycycline)
[6] = 0.25 µM, library screen: screen2, EWS-FLI1 expression: low (doxycycline-induced shRNA knockdown)
[7] = 2.5 µM, library screen: screen2, EWS-FLI1 expression: high (no doxycycline)
[8] = 2.5 µM, library screen: screen2, EWS-FLI1 expression: low (doxycycline-induced shRNA knockdown)
[9] = 0.103 µM, library screen: screen3, EWS-FLI1 expression: high (no doxycycline)
[10] = 0.103 µM, library screen: screen3, EWS-FLI1 expression: low (doxycycline-induced shRNA knockdown)
[11] = 0.308 µM, library screen: screen3, EWS-FLI1 expression: high (no doxycycline)
[12] = 0.308 µM, library screen: screen3, EWS-FLI1 expression: low (doxycycline-induced shRNA knockdown)
[13] = 0.926 µM, library screen: screen3, EWS-FLI1 expression: high (no doxycycline)
[14] = 0.926 µM, library screen: screen3, EWS-FLI1 expression: low (doxycycline-induced shRNA knockdown)
[15] = 2.8 µM, library screen: screen3, EWS-FLI1 expression: high (no doxycycline)
[16] = 2.8 µM, library screen: screen3, EWS-FLI1 expression: low (doxycycline-induced shRNA knockdown)
[17] = 8.3 µM, library screen: screen3, EWS-FLI1 expression: high (no doxycycline)
[18] = 8.3 µM, library screen: screen3, EWS-FLI1 expression: low (doxycycline-induced shRNA knockdown)
[19] = 25 µM, library screen: screen3, EWS-FLI1 expression: high (no doxycycline)
[20] = 25 µM, library screen: screen3, EWS-FLI1 expression: low (doxycycline-induced shRNA knockdown)

Measured: cell viability (log2)

O=C(O)c1cc(=O)c(O)c2c(O)c(O)ccc2c1
inactive: [1] 0.0685 | [2] 0.0312 | [3] 0.157 | [4] 0.0783

Fc1cccc(CN2CCN(Cc3ccco3)CC2)c1
inactive: [1] 0.0188 | [2] 0.159 | [3] 0.104 | [4] 0.135

C=CCCCCCCCCCCCC=CC(O)COC(C)=O (centres undefined)
inactive: [1] -0.0116 | [2] 0.0382 | [3] 0.137 | [4] 0.0541

CC12CCC(=O)C=C1CCC1C2C(O)CC2(C)C1CCC2(O)C(=O)COC(=O)CCC(=O)O (centres undefined)
inactive: [5] 0.252 | [6] 0.0354 | [7] 0.189 | [8] 0.145

CCSCCOC(=O)C1=C(C)NC2=C(C(=O)CC(C)(C)C2)C1c1coc2ccccc2c1=O (centres undefined)
inactive: [1] 0.0909 | [2] 0.0763 | [3] 0.107 | [4] 0.00786

CCOc1ccc2nc(SC)nc(C)c2c1
inactive: [1] 0.0636 | [2] 0.0768 | [3] 0.137 | [4] -0.103

CC1CC2C3CCC4=CC(=O)C=CC4(C)C3C(=O)CC2(C)[C@@]1(O)C(=O)CO (some centres undefined)
inactive: [9] 0.145 | [10] -0.00246 | [11] 0.132 | [12] 0.12 | [13] 0.101 | [14] 0.0958 | [15] 0.116 | [16] 0.077 | [17] 0.0168 | [18] 0.08 | [19] 0.0762 | [20] 0.0993

COc1ccc(CN2CCN(Cc3ccccc3Br)CC2)cc1OC
inactive: [1] 0.0838 | [2] 0.133 | [3] 0.0605 | [4] 0.115

Cc1cc(O)c2c(c1)Cc1cccc(O)c1C2=O
inactive: [1] 0.119 | [2] 0.00964 | [3] 0.16 | [4] 0.111

O=C1CSC(=O)N1CCN1C(=O)SC(=Cc2ccc(O)cc2)C1=O
inactive: [1] 0.0789 | [2] 0.0957 | [3] 0.0804 | [4] -0.00491

O=C(Oc1cc(O)cc2c1CC(OC(=O)c1cc(O)c(O)c(O)c1)C(c1ccc(O)c(O)c1)O2)c1cc(O)c(O)c(O)c1 (centres undefined)
inactive: [1] 0.117 | [2] -0.00743 | [3] 0.128 | [4] -0.0369

CCCCCCCCCCCCCCCCCC(=O)NCC(COP(=O)([O-])OCC[N+](C)(C)C)OCC (centres undefined)
inactive: [5] 0.252 | [6] 0.0979 | [7] 0.243 | [8] 0.0461

CC(CN1c2ccccc2Sc2cccnc21)N(C)C (centres undefined)
inactive: [1] 0.132 | [2] 0.0453 | [3] 0.0549 | [4] 0.034

COc1cc2ncnc(Nc3cccc(Cl)c3)c2cc1OC
active: [3] -0.137 | 25 µM, library screen: screen1, EWS-FLI1 expression: high (no doxycycline) -0.119
0.297: 25 µM, library screen: screen1, EWS-FLI1 expression: low (doxycycline-induced shRNA knockdown)
0.289: [1]
inactive: 0.025 µM, library screen: screen1, EWS-FLI1 expression: high (no doxycycline) 0.237 | 0.025 µM, library screen: screen1, EWS-FLI1 expression: low (doxycycline-induced shRNA knockdown) 0.01 | [2] 0.0337 | [5] 0.134 | [6] 0.0168 | [4] 0.122 | [7] 0.175 | [8] 0.00846

COc1cc2ncnc(Nc3ccc(O)cc3)c2cc1OC
inactive: [5] 0.241 | [6] 0.0114 | [7] 0.112 | [8] 0.0956

C#Cc1cccc(Nc2ncnc3cc(OCCOC)c(OCCOC)cc23)c1
inactive: [9] 0.107 | [10] 0.0915 | [11] 0.189 | [12] 0.0523 | [13] 0.0696 | [14] 0.0933 | [15] 0.0439 | [16] 0.0596 | [17] 0.105 | [18] 0.0233 | [19] -0.0778 | [20] -0.0451

C#Cc1cccc(Nc2ncnc3cc(OC)c(OCCCCCCC(=O)NO)cc23)c1
inactive: [9] -0.0787 | [10] -0.0134 | [11] -0.0791 | [12] -0.0194
active: [13] -0.53 | [14] -0.197 | [15] -1.73 | [16] -0.607 | [17] -2.92 | [18] -0.618 | [19] -3.65 | [20] -1.64

COCC(=O)NC/C=C/c1ccc2ncnc(Nc3ccc(Oc4ccc(C)nc4)c(C)c3)c2c1
inactive: [9] 0.0492 | [10] 0.0262 | [11] -0.0204 | [12] 0.0495 | [13] -0.0118 | [14] 0.013 | [15] -0.0655 | [16] -0.0248 | [17] -0.00849 | [18] 0.0384 | [19] -0.127 | [20] -0.105

CN(C)c1cc2c(Nc3ccc4c(cnn4Cc4ccccc4)c3)ncnc2cn1
inactive: [5] 0.124 | [6] 0.0545 | [7] 0.147 | [8] 0.0613

CC(C)CC1NC(=O)CNC1=O (centres undefined)
inactive: [1] 0.138 | [2] 0.0779 | [3] 0.0859 | [4] 0.0262

Oc1ccc2c(c1)O[C@H](c1ccc(O)c(O)c1)[C@@H](O)C2
inactive: [1] 0.0741 | [2] -0.0244 | [3] 0.0985 | [4] 0.085

COc1cc(O)c2c(=O)cc(-c3ccc(OC)c(-c4c(O)cc(O)c5c(=O)cc(-c6ccc(O)cc6)oc45)c3)oc2c1
inactive: [1] 0.0329 | [2] 0.0664 | [3] 0.144 | [4] -0.0351

CC(=O)OCC(=O)[C@@]1(O)CC[C@H]2[C@@H]3CC[C@@H]4C[C@H](OC(C)=O)CC[C@]4(C)[C@H]3C(=O)C[C@@]21C
inactive: [1] 0.118 | [2] 0.0343 | [3] 0.0611 | [4] -0.0696

NC(CCC(=O)NCS(=O)(=O)O)C(=O)O (centres undefined)
inactive: [5] 0.192 | [6] 0.0399 | [7] 0.0879 | [8] 0.0533

N/C(=N/c1nc2ccccc2o1)NC(=O)c1cccc(Br)c1
inactive: [1] 0.0693 | [2] -0.0125 | [3] 0.162 | [4] -0.0831

CN(Cc1ccccc1)C(=O)C=Cc1ccc([N+](=O)[O-])cc1
inactive: [1] 0.0837 | [2] 0.078 | [3] 0.013 | [4] 0.137
